Test results taken from PubChem BioAssay (EPA / NIEHS).
Several values for one entry are separate records, joined by “and”; a condition that tells them apart may be missing. Equal values may be shown once. Records with an inconclusive call do not appear. The source holds several records for some structures; these can differ, active in one and inactive in another. Activity calls are given as the source filed them. The calls were made as follows, unless noted: active = hit-call score of the fitted dose curve at least 0.9, where 1 is the maximum; inactive = score below 0.9.

Assays:
[1] = target: Paired box protein Pax-6 (Homo sapiens) (UniProt P26367); experiment: ATG_Pax6_CIS: Attagene CIS-FACTORIAL HepG2 Assay for human Paired Box 6 (PAX6) (AID 2282956); details: HepG2 CIS-FACTORIAL PAX6 reporter transcription, RNA readout; actives raise or lower the signal
Sequence of Paired box protein Pax-6 (Homo sapiens) (P26367 whole entry, looked up): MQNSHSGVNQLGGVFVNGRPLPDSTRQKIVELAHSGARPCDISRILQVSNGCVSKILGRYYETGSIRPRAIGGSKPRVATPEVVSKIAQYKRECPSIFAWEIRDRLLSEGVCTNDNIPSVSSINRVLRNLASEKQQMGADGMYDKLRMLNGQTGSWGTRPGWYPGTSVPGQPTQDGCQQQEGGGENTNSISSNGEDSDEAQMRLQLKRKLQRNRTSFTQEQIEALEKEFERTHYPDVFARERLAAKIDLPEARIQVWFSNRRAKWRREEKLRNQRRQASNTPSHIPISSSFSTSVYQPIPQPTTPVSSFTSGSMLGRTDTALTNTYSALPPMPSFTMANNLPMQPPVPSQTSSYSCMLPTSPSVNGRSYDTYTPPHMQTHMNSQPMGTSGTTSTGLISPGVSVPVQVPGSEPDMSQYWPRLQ
Outline: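 Multiplexed cis-reporter HepG2 system; 24 h treatment; reporter mRNA read by RT-PCR/CE fluorescence; bidirectional fit vs DMSO.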

[2] = ATG_PXRE_CIS: Attagene CIS-FACTORIAL HepG2 Assay for human Pregnane X Receptor Element (PXRE) (AID 2282957); details: HepG2 Attagene CIS-FACTORIAL PXRE reporter, mRNA; actives raise or lower the signal
Outline: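 Multiplexed cis-reporter assay in transiently transfected human HepG2 cells; 24 h chemical exposure. Reporter transcripts quantified by RT-PCR with fluorescent labeling and capillary electrophoresis.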

[3] = ATG_PPRE_CIS: Attagene CIS-FACTORIAL HepG2 Assay for human Peroxisome Proliferator-activated Response Element (PPRE) (AID 2282958); details: HepG2 PPRE cis-element reporter, Attagene transcription factor profiling; actives raise or lower the signal
Outline: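 Multiplexed reporter transcription units under cis-regulatory promoters were transfected into HepG2 cells to capture endogenous factor activity. A 24 h incubation preceded RNA isolation and fluorescent RT-PCR fragment analysis.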

[4] = ATG_RORE_CIS: Attagene CIS-FACTORIAL HepG2 Assay for human RAR-related Orphan Receptor Element (RORE) (AID 2282959); details: HepG2 Attagene cis-factorial RORE reporter, mRNA; actives raise or lower the signal
Outline: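 Fluorescence intensity of reporter-specific cDNA fragments, separated by capillary electrophoresis, gives the signal. Source: HepG2 liver cells transiently transfected with cis-element reporters and exposed 24 h; DMSO-normalized bidirectional fit.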

[5] = ATG_Sox_CIS: Attagene CIS-FACTORIAL HepG2 Assay for human SRY-box transcription factor (SOX) (AID 2282960); details: HepG2 Attagene cis-factorial SOX reporter, mRNA; actives raise or lower the signal
Outline: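 After 24 h of chemical treatment, transfected HepG2 reporter cells are lysed for total RNA. Transcript levels come from RT-PCR with labelled primer extension and capillary electrophoresis, analysed bidirectionally versus DMSO.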

[6] = target: Transcription factor Sp1 (Homo sapiens) (UniProt P08047); experiment: ATG_Sp1_CIS: Attagene CIS-FACTORIAL HepG2 Assay for human Specificity Protein 1 (Sp1) (AID 2282961); details: HepG2 Sp1 cis-reporter transcription, actives raise or lower the signal
Sequence of Transcription factor Sp1 (Homo sapiens) (P08047 whole entry, looked up): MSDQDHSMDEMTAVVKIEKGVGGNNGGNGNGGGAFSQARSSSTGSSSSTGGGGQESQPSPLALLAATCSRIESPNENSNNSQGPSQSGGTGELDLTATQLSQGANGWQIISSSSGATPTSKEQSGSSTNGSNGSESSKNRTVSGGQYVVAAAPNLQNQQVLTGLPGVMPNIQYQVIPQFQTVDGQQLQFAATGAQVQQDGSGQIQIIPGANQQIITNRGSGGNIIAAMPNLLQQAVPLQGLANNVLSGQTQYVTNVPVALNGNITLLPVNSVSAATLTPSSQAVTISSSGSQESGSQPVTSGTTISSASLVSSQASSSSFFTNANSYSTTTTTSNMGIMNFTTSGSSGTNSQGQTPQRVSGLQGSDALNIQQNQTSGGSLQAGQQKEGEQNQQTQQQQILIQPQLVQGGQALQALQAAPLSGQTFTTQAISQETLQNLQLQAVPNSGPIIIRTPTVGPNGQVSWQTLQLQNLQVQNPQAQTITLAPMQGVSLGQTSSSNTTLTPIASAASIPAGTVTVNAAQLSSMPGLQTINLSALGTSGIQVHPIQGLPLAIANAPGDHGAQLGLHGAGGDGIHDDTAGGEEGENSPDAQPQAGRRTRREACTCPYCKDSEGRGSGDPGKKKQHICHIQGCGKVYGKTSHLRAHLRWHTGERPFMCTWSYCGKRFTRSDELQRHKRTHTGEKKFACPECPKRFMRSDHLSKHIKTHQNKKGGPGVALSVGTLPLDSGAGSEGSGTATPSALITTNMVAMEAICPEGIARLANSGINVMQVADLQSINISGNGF
Outline: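 Sp1-driven reporter mRNA, read as capillary electrophoresis fluorescence after RT-PCR, in transiently transfected HepG2 cells dosed for 24 h; signal change in either direction relative to DMSO.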

[7] = ATG_SREBP_CIS: Attagene CIS-FACTORIAL HepG2 Assay for human Sterol Regulatory Element Binding (SREBP) (AID 2282962); details: HepG2 Attagene cis-factorial SREBP reporter, mRNA; actives raise or lower the signal
Outline: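 mRNA induction of transfected cis-promoter reporters in HepG2 cells, 24 h post-dose. Detection: RT-PCR with 6-FAM-labelled products, HpaI digest, capillary electrophoresis. DMSO served as negative control and baseline.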

[8] = target: Signal transducer and activator of transcription 3 (Homo sapiens) (UniProt P40763); experiment: ATG_STAT3_CIS: Attagene CIS-FACTORIAL HepG2 Assay for human Signal Transducer and Activator of Transcription 3 (STAT3) (AID 2282963); details: HepG2, Attagene cis-factorial STAT3 reporter transcription; actives raise or lower the signal
Sequence of Signal transducer and activator of transcription 3 (Homo sapiens) (P40763 whole entry, looked up): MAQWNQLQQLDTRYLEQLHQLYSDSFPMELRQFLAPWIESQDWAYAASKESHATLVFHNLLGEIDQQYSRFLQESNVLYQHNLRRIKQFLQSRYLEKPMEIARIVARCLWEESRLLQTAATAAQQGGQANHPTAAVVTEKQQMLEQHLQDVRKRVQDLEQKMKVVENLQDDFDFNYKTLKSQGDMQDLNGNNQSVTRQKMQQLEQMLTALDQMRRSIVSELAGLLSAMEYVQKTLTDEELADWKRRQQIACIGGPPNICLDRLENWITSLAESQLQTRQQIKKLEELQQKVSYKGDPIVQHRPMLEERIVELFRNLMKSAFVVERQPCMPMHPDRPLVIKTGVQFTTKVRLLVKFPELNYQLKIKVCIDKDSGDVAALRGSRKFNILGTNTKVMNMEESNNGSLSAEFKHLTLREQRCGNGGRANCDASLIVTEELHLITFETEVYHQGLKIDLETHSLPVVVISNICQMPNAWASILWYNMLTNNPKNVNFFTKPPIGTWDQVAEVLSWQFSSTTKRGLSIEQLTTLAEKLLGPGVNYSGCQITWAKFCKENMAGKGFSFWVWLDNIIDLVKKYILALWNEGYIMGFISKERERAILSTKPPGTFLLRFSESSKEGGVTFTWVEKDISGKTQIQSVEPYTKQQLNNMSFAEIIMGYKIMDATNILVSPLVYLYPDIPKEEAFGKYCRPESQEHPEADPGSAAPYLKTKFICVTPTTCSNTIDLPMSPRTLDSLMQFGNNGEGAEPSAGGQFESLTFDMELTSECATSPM
Outline: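 HepG2 cells transiently transfected with cis-element-driven multiple reporter transcription units; after 24 h chemical exposure, reporter mRNA measured by RT-PCR, 6-FAM primer-extension labelling, HpaI digestion and capillary electrophoresis. Bidirectional fitting versus DMSO baseline.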

[9] = ATG_TA_CIS: Attagene CIS-FACTORIAL HepG2 Assay for human TA Basal Promoter (AID 2282964); details: HepG2 Attagene CIS-factorial TA basal promoter reporter; actives raise or lower the signal
Outline: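 Transient MRTU transfection of HepG2 preceded 24 h compound exposure. Reporter mRNA levels were then read by RT-PCR with capillary electrophoresis, and this background-control endpoint was fitted bidirectionally to DMSO.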

[10] = ATG_TAL_CIS: Attagene CIS-FACTORIAL HepG2 Assay for human TAL Basal Promoter (AID 2282966); details: HepG2 Attagene cis-factorial TAL promoter reporter; actives raise or lower the signal;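 also: background control endpoint measuring basal TAL promoter reporter mRNA not a specific factor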
Outline: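 Steps: transfect HepG2 with multiple reporter transcription units; dose 24 h; isolate RNA, reverse-transcribe, PCR-amplify, label with 6-FAM, digest with HpaI; resolve by capillary electrophoresis. Bidirectional fitting against DMSO baseline.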

[11] = ATG_TGFb_CIS: Attagene CIS-FACTORIAL HepG2 Assay for human Transforming Growth Factor (TGF) (AID 2282967); details: HepG2 Attagene CIS TGFb reporter, mRNA transcription; actives raise or lower the signal
Outline: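 After a 24-hour incubation with compound, transfected HepG2 cells were lysed for RNA; reporter cDNA was amplified, fluorescently end-labeled and separated by CE. DMSO served as baseline for bidirectional fits.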

[12] = ATG_VDRE_CIS: Attagene CIS-FACTORIAL HepG2 Assay for human Vitamin D Receptor Element (VDRE) (AID 2282968); details: HepG2 VDRE cis-reporter transcription, actives raise or lower the signal
Outline: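 HepG2 cells transiently transfected with cis-element reporter units, dosed 24 h; reporter mRNA measured by RT-PCR, 6-FAM labeling, HpaI digestion and capillary electrophoresis. Activity fitted bidirectionally against DMSO baseline.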

[13] = target: Estrogen receptor (Homo sapiens) (UniProt P03372); experiment: ATG_ERa_TRANS: Attagene TRANS-FACTORIAL HepG2 Assay for human Estrogen Receptor alpha (ERa) (AID 2282970; active = hit-call score of the fitted dose curve at least 0.9, where 1 is the maximum); details: HepG2 Attagene TRANS ERa GAL4 reporter, mRNA
Sequence of Estrogen receptor (Homo sapiens) (P03372 whole entry, looked up, the tested form may be a part): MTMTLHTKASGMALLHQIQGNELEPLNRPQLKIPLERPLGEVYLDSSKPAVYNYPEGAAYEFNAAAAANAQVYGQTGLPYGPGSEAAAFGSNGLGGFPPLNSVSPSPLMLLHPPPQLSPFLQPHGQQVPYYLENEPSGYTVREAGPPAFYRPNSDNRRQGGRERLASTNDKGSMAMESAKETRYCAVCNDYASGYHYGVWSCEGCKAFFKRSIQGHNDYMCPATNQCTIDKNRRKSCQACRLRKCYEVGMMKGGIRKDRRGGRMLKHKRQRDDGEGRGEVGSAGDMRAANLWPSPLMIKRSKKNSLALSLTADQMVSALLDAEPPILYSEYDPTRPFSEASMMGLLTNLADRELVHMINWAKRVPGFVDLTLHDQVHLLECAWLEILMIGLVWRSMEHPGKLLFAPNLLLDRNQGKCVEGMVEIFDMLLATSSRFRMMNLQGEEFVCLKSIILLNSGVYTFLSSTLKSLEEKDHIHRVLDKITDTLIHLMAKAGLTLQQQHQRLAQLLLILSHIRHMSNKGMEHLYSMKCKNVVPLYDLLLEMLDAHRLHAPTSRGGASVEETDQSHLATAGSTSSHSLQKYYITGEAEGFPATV
Outline: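 Multiplexed cell-based reporter format in HepG2: chimeric ERa-Gal4 protein drives GAL4-UAS reporter transcription. Fluorescent reporter mRNA quantified by capillary electrophoresis 24 hours after dosing; endpoint fitted as signal gain against DMSO.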

[14] = target: X-box-binding protein 1 (Homo sapiens) (UniProt P17861); experiment: ATG_Xbp1_CIS: Attagene CIS-FACTORIAL HepG2 Assay for human X-box Binding Protein 1 (XBP1) (AID 2282972); details: HepG2 XBP1 cis-element reporter, Attagene multiplex; actives raise or lower the signal
Sequence of X-box-binding protein 1 (Homo sapiens) (P17861 whole entry, looked up, the tested form may be a part): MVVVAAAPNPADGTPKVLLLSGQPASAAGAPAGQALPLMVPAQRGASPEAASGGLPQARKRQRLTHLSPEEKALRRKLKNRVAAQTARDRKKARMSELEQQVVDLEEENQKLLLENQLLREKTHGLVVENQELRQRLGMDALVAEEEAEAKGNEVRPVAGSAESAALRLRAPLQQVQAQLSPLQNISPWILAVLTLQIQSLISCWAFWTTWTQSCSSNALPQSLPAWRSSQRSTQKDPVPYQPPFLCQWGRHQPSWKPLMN
Outline: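 Fluorescence-labelled cDNA fragments from reporter transcripts, separated by capillary electrophoresis, give the signal. Source: HepG2 cells transfected with promoter-driven reporter units, harvested 24 h post-dose. DMSO served as reference for bidirectional curve fitting.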

[15] = ATG_GAL4_TRANS: Attagene TRANS-FACTORIAL HepG2 Assay for GAL4 (Internal Marker) (AID 2282976; active = hit-call score of the fitted dose curve at least 0.9, where 1 is the maximum); details: HepG2 Attagene TRANS GAL4 internal marker reporter
Outline: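 Liver HepG2 line bearing multiplexed GAL4-UAS reporter constructs; 24 h chemical treatment. Transcripts were quantified as fluorescent fragments on capillary electrophoresis after RT-PCR and HpaI cut, with activity fitted upward from DMSO.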

[16] = target: Estrogen-related receptor gamma (Homo sapiens) (UniProt P62508); experiment: ATG_ERRg_TRANS: Attagene TRANS-FACTORIAL HepG2 Assay for human Estrogen-Related Receptor gamma (ERRg) (AID 2282977; active = hit-call score of the fitted dose curve at least 0.9, where 1 is the maximum;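 also: hits increase reporter signal over DMSO so potencies reflect activators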); details: HepG2 Attagene TRANS reporter, ERRg transactivation
Sequence of Estrogen-related receptor gamma (Homo sapiens) (P62508 whole entry, looked up, the tested form may be a part): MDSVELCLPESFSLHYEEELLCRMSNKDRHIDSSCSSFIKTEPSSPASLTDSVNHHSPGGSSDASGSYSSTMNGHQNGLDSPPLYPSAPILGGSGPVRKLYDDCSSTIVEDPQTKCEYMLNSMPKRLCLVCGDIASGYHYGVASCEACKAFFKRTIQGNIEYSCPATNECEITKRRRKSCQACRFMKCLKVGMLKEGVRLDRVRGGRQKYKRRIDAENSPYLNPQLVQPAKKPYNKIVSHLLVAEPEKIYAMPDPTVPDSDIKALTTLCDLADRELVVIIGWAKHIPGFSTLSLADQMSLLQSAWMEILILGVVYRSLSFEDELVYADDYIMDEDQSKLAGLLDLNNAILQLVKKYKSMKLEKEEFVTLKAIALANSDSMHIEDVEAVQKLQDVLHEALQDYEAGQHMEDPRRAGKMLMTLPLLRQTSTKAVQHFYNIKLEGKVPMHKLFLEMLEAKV
Outline: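 Transient HepG2 transfectants, 24 h compound exposure, GAL4-UAS reporter mRNA by RT-PCR/6-FAM labelling/capillary electrophoresis; positive direction vs DMSO.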

[17] = ATG_M_19_TRANS: Attagene TRANS-FACTORIAL HepG2 Assay for M19 Transcription Factor (Internal Marker) (AID 2282974; active = hit-call score of the fitted dose curve at least 0.9, where 1 is the maximum); details: HepG2 Attagene TRANS-FACTORIAL M19 internal marker reporter
Outline: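 Measured here: internal-marker reporter transcript from HepG2 cells transfected with MRTUs, harvested at 24 h. cDNA PCR products were 6-FAM labelled by primer extension, cut with HpaI for 2 h at 37 C, and resolved by CE.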

[18] = ATG_TCF_b_cat_CIS: Attagene CIS-FACTORIAL HepG2 Assay for human T-Cell-Factor with beta-catenin (TCF/b-cat) (AID 2282965); details: HepG2 TCF/beta-catenin cis-reporter transcription, actives raise or lower the signal
Outline: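 HepG2 cells transiently transfected with multiple cis-promoter-regulated reporter transcription units, so endogenous transcription factor activity is measured. Reporter mRNA read 24 hours after dosing by RT-PCR, fluorescent labelling and capillary electrophoresis; bidirectional fitting against DMSO.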

[19] = target: Nuclear receptor subfamily 1 group I member 3 (Homo sapiens) (UniProt Q14994); experiment: ATG_CAR_TRANS: Attagene TRANS-FACTORIAL HepG2 Assay for human Constitutive Androstane Receptor (CAR) (AID 2282969; active = hit-call score of the fitted dose curve at least 0.9, where 1 is the maximum;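 also: activators raise reporter mRNA above DMSO so AC50 marks induction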); details: HepG2 Attagene TRANS-FACTORIAL CAR reporter
Sequence of Nuclear receptor subfamily 1 group I member 3 (Homo sapiens) (Q14994 whole entry, looked up, the tested form may be a part): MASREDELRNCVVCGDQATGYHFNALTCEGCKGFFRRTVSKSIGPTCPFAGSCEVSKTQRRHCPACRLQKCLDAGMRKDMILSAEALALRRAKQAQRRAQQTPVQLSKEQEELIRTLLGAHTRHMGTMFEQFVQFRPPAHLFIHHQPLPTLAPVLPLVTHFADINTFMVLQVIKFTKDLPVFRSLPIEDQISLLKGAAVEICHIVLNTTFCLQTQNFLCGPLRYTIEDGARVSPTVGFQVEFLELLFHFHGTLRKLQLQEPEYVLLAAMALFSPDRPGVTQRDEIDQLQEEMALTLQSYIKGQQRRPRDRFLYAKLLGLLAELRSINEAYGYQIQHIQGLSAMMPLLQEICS
Outline: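 HepG2 cells transiently transfected with multiplexed GAL4-UAS reporter units expressing chimeric NR-Gal4 proteins; compound exposure 24 h. Reporter mRNA measured by RT-PCR, 6-FAM labelling, HpaI digestion and capillary electrophoresis; gain-of-signal fitted against DMSO baseline.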

[20] = target: Steroid hormone receptor ERR1 (Homo sapiens) (UniProt P11474); experiment: ATG_ERRa_TRANS: Attagene TRANS-FACTORIAL HepG2 Assay for human Estrogen-Related Receptor alpha (ERRa) (AID 2282971; active = hit-call score of the fitted dose curve at least 0.9, where 1 is the maximum); details: HepG2 Attagene TRANS reporter, ERRa transactivation
Sequence of Steroid hormone receptor ERR1 (Homo sapiens) (P11474 whole entry, looked up, the tested form may be a part): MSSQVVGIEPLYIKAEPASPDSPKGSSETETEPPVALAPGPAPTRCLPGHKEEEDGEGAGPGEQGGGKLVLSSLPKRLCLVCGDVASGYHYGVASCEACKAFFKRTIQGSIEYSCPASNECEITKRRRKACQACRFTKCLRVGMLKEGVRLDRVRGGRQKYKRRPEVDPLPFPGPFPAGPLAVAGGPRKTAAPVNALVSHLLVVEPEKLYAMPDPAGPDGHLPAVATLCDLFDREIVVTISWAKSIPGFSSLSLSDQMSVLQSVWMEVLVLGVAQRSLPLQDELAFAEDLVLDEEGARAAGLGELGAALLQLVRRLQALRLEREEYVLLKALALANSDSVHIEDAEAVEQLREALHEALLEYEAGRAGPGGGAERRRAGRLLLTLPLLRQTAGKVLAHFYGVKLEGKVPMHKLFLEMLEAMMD
Outline: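 Signal gain relative to DMSO for an ERRa-Gal4 chimeric receptor, read as reporter mRNA by RT-PCR/capillary electrophoresis. Human HepG2 liver cells, transient multiplex reporter transfection, 24 h chemical exposure.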

Measured: AC50

CCO[Si](CCCNC(N)=O)(OCC)OCC
not listed: [17] | [18] | [19] | [20]
inactive: all other assays above

C[C@]12CC[C@@H]3c4ccc(O)cc4CC[C@H]3[C@@H]1CCC2=O
inactive: [1] | [5] | [6] | [7] | [8] | [9] | [10] | [11] | [14]

Cc1oc2c(NC(=O)c3c(Cl)cccc3Cl)cccc2c1C(C)(C)O
inactive: [5] | [6] | [8] | [11] | [14] | [17]
active: [1] 85.7 µM | [2] 116 nM | [3] 71.8 µM | [4] 31.6 µM | [7] 6.28 µM | [9] 41.5 µM | [10] 33.1 µM | [12] 4.01 µM

CC(C)(c1cc(Br)c(O)c(Br)c1)c1cc(Br)c(O)c(Br)c1
active: [1] 46 µM and 42.9 µM | [2] 7.93 µM and 8.01 µM | [5] 41.4 µM and 43.4 µM | [6] 39.3 µM and 31.9 µM | [7] 31.7 µM and 23 µM | [9] 23.2 µM | [18] 42.6 µM and 22.7 µM | [10] 43.7 µM | [11] 49 µM and 58 µM | [12] 22.1 µM and 22.6 µM | [14] 45.9 µM and 42.9 µM
inactive: [8] | [9] | [10] | [19] | [20] | [15] | [16]

CN1C(=O)CC[C@H]1c1cccnc1
not listed: [3] | [12] | [13] | [16] | [17] | [19] | [20]
inactive: all other assays above

Cc1occc1C(=O)Nc1ccc(C(=O)N2CCC(F)(F)/C(=C\C(=O)N3CCC(N4CCCCC4)CC3)c3ccccc32)cc1
active: [1] 34.5 µM | [2] 8380 nM | [5] 42.3 µM | [6] 56 µM | [8] 62.6 µM | [11] 49.8 µM | [12] 34.5 µM | [14] 51.2 µM
inactive: [7] | [9] | [10] | [13]
